Bioassay records as filed in PubChem BioAssay.
TDP1 inh – TDP1 (human) enzyme inhibition; Potency, µM (doses to about 130 µM), for the others: top-dose activity change, negative = inhibition, actives largely listed as inhibitors; 350,000 tested, 0.28% active; Q9NUW8; recombinant TDP1, AlphaScreen DNA substrate cleavage; further: nearly all actives have a fitted effect of over 40% in size
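Here, a 5' biotin and 3' phosphotyrosine-FITC DNA oligonucleotide reports Tdp1 activity: intact substrate bridges AlphaScreen beads, while cleavage leaves a 3' phosphate and drops signal. All incubations at room temperature.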
PLK1 PBD block – blocks phosphopeptide binding to human PLK1 polo-box domain | P53350 | Plk1 PBD binding of FITC phosphopeptide, fluorescence polarization | Potency, µM, for the others: max response, negative = inhibition, usual class: inhibitors | 360,000 tested, 2.8% active | AID 720504; further: series mostly up to about 57 µM; nearly all actives have a fitted effect of over 65% in size
VDR inhibitor – inhibitors of human vitamin D receptor | P11473 | VDR-SRC2-3 peptide fluorescence polarization, 2 h | Potency, µM, inactives show max response, negative = inhibition, actives largely listed as inhibitors | 400,000 tested, 0.93% active | AID 504847
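Reagent solutions, kept cold and dark, are dispensed first; compounds are then pinned in at 23 nl, plates briefly spun, and incubated 2 h at ambient temperature. Inhibition of VDR–SRC2-3 peptide binding is read by fluorescence polarization.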
KAT2A inh – inhibitors of human GCN5L2 histone acetyltransferase | Potency, µM (series often up to 58.9 µM), inactives show at the top dose activity change, negative = inhibition, hits mostly inhibitors | Q92830 | AID 504327 | GCN5L2 HAT assay, ThioGlo1 CoA-SH fluorescence | 390,000 tested, 0.21% active
Target sequence (Q92830 whole entry, looked up): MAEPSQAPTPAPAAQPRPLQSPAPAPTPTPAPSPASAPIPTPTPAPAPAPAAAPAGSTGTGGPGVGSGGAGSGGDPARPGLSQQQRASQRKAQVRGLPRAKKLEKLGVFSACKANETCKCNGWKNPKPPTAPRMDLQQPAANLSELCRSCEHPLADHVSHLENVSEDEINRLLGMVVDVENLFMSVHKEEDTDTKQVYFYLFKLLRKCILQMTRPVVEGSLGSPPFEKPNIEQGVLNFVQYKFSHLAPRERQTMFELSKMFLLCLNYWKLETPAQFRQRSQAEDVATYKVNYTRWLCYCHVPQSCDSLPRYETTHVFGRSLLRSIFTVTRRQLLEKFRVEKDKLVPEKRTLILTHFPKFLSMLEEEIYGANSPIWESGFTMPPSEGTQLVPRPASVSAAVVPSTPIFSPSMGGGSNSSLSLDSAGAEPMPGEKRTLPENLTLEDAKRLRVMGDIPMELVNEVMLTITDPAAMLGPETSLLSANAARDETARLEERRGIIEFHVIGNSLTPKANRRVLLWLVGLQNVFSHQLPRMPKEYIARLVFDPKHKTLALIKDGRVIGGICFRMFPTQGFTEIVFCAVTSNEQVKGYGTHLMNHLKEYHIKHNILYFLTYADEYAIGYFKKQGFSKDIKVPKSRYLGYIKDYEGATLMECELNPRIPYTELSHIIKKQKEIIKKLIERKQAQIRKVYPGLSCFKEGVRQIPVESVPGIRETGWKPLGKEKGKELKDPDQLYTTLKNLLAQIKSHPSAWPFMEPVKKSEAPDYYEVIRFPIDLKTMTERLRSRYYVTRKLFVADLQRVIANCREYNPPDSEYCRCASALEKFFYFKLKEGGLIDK
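GCN5L2 (20 nM) in 50mM HEPES pH 7.5, 0.1mM EDTA, 0.01% Tween-20 preincubated 15 min with compounds at room temperature. Reaction started with H3(1-25) 75uM, acetyl-CoA 70uM, ThioGlo1 50uM; CoA-thiol fluorescence (Ex340/Em540) read at 0 and 20 min.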
DT40 TDP1 no CPT – qHTS for Inhibitors of human tyrosyl-DNA phosphodiesterase 1 (TDP1): qHTS in cells in absence of CPT | DT40 Tdp1-/- hTDP1 cells, no CPT, ATP luminescence, 48 h | Potency, µM (highest dose often 46.2 µM), for inactives: top-dose activity change, negative = growth inhibition, actives largely listed as inhibitors | 420,000 tested, 15% active | AID 686978, 2013; further: nearly all actives have a fitted effect of over 55% in size
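Camptothecin absent (DMSO only). Human TDP1-complemented DT40 knockout cells, 400 cells/well, 37 °C for minimum 48 hr; ATP measured via CellTiter-Glo, 30 min dark incubation, luminescence.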
TDP1 cell CPT – growth inhibition of DT40 Tdp1-/-;hTDP1 cells with camptothecin (screen for TDP1 inhibitors); chicken DT40 Tdp1-/-;hTDP1 cells + 20 nM CPT, ATP luminescence, 48 h; Potency, µM (highest dose often 46.2 µM), for the others: at the top dose activity change, negative = growth inhibition, actives largely listed as inhibitors; 420,000 tested, 12% active; further: nearly all actives have a fitted effect of over 55% in size
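Chicken DT40 Tdp1-/- cells complemented with human TDP1, 400 cells/well, exposed to compounds plus 20 nM camptothecin for at least 48 h at 37 C; viability read as ATP content by CellTiter-Glo luminescence.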
* marks the source's active call; other numbers are inactive results. Compounds with a hit are over-represented: about 18% of the library has one in this group of screens. The call rests on the fitted dose curve; in most records, active means well fitted curve in the direction sought with a large enough effect; inconclusive means small, poorly fitted or top-dose-only effect, or another doubt; inactive means no such curve, though single readings can be large; an effect the other way counts as inactive or inconclusive. On the % scale 0 is the no-effect control and ±100 the full control effect; potency means the concentration at half of the fitted maximal effect.

What do the screens show for `COC1=CC(=NCl)C=CC1=NCl`?
PLK1 PBD block: 13µM*; DT40 TDP1 no CPT: 16µM*; TDP1 cell CPT: 21µM*

What do the screens show for `Cc1cc(OCC(=O)N(C)Cc2ccccc2)ccc1Cl`?
PLK1 PBD block: -4%; VDR inhibitor: -6%; KAT2A inh: -4%; DT40 TDP1 no CPT: inconclusive; TDP1 cell CPT: -9%

Results for O=C(Nc1ccc(Cl)cc1)Nc1ccc(N2CCCC2)c(S(=O)(=O)Nc2ccccc2Cl)c1 ?
TDP1 inh: 5%; PLK1 PBD block: -5%; VDR inhibitor: -27%; KAT2A inh: -15%; DT40 TDP1 no CPT: 5.2µM*; TDP1 cell CPT: 5.2µM*

How did CCOC(=O)C1(C)C=C(Nc2cccc(C(=O)O)c2)C(=O)N1c1ccccc1 (stereo not given) do in these assays?
VDR inhibitor: inconclusive; KAT2A inh: -12%; DT40 TDP1 no CPT: 21%; TDP1 cell CPT: inconclusive

Results for COc1cc(NC(=O)CSc2nc3c(C)ccc(C)c3cc2C)c(C(=O)O)cc1OC ?
TDP1 inh: 5%; PLK1 PBD block: inconclusive; VDR inhibitor: -30%; KAT2A inh: -10%; DT40 TDP1 no CPT: 0.37µM*; TDP1 cell CPT: -7%

Results for COCC(=O)N1CCN(c2cccc(Cl)c2)CC1 ?
TDP1 inh: -3%; PLK1 PBD block: -15%; VDR inhibitor: -4%; KAT2A inh: -1%; DT40 TDP1 no CPT: -12%; TDP1 cell CPT: -23%

What do the screens show for `Clc1ccccc1-c1nnc2sc(C3COc4ccccc4O3)nn12` (stereo not given)?
TDP1 inh: 2%; PLK1 PBD block: inconclusive; VDR inhibitor: inconclusive; KAT2A inh: inconclusive; DT40 TDP1 no CPT: -23%; TDP1 cell CPT: inconclusive

What do the screens show for `COc1cc2c(cc1OC)n(CC(=O)NC1CCCCCC1)n1c(C)cc(=O)nc21`?
TDP1 inh: -13%; PLK1 PBD block: 27µM*; VDR inhibitor: -8%; KAT2A inh: 0%; DT40 TDP1 no CPT: -1%; TDP1 cell CPT: -20%

What do the screens show for `N#C/C(=C/c1ccc(N2CCCC2)c([N+](=O)[O-])c1)c1nc2ccccc2[nH]1`?
TDP1 inh: 4%; PLK1 PBD block: 0%; VDR inhibitor: 16%; KAT2A inh: 49%; DT40 TDP1 no CPT: 15µM*; TDP1 cell CPT: 13µM*

Results for CNc1nc(Nc2ccc(C)c(Cl)c2)c2cnn(C)c2n1 ?
PLK1 PBD block: -2%; VDR inhibitor: 17%; KAT2A inh: -20%; DT40 TDP1 no CPT: 15µM*; TDP1 cell CPT: 23µM*

What do the screens show for `C=CCn1c(COc2ccc(Cl)cc2)nnc1SCC(=O)N/N=C/c1cccc(O)c1`?
TDP1 inh: 3%; PLK1 PBD block: -1%; VDR inhibitor: -1%; KAT2A inh: -4%; DT40 TDP1 no CPT: inconclusive; TDP1 cell CPT: inconclusive

How did COc1cccc(C(=O)Nc2ccc(F)cc2F)c1 do in these assays?
TDP1 inh: 2%; PLK1 PBD block: 2%; VDR inhibitor: 17%; KAT2A inh: 4%; DT40 TDP1 no CPT: -15%; TDP1 cell CPT: -15%

What do the screens show for `NC(Cc1ccc(F)cc1)c1csc(Nc2ccc(C(=O)c3ccccc3)cc2)n1` (stereo not given)?
PLK1 PBD block: 7%; DT40 TDP1 no CPT: inconclusive; TDP1 cell CPT: inconclusive

What do the screens show for `N#C/C(=C\c1ccc(N2CCOCC2)c([N+](=O)[O-])c1)c1nc2ccccc2[nH]1`?
TDP1 inh: 14%; PLK1 PBD block: -6%; VDR inhibitor: 0%; KAT2A inh: -4%; DT40 TDP1 no CPT: 15µM*; TDP1 cell CPT: 26µM*

Results for OCCn1c(-c2ccc(F)cc2)csc1=Nc1ccccc1 ?
TDP1 inh: 8%; PLK1 PBD block: -1%; VDR inhibitor: -29%; KAT2A inh: -3%; DT40 TDP1 no CPT: 21µM*; TDP1 cell CPT: inconclusive

Results for O=C(Nc1ccc(Cl)cc1C(F)(F)F)c1cc(S(=O)(=O)N2CCOCC2)ccc1F ?
TDP1 inh: -3%; VDR inhibitor: 16%; KAT2A inh: 14%; DT40 TDP1 no CPT: inconclusive; TDP1 cell CPT: inconclusive

How did CCN(C(=O)Cn1ccc(C(F)(F)F)n1)c1c(N)n(Cc2ccccc2)c(=O)[nH]c1=O do in these assays?
TDP1 inh: 1%; PLK1 PBD block: -3%; VDR inhibitor: -8%; KAT2A inh: -9%; DT40 TDP1 no CPT: 4%; TDP1 cell CPT: 17%

How did CCC1(C)N=C(c2ccc3c(c2)OCO3)CC(c2ccccc2O)N1 (stereo not given) do in these assays?
TDP1 inh: 7%; PLK1 PBD block: 27µM*; VDR inhibitor: 4%; KAT2A inh: -5%; DT40 TDP1 no CPT: 13µM*; TDP1 cell CPT: 13µM*

What do the screens show for `O=S1(=O)c2ccccc2N(Cc2ccccc2F)c2ccccc21`?
TDP1 inh: 5%; VDR inhibitor: -14%; KAT2A inh: -7%; DT40 TDP1 no CPT: -27%; TDP1 cell CPT: inconclusive

How did CCSc1ncc(Cl)c(C(=O)Nc2nc3ccc(OC)cc3s2)n1 do in these assays?
TDP1 inh: 4%; VDR inhibitor: 16%; KAT2A inh: 3%; DT40 TDP1 no CPT: -21%; TDP1 cell CPT: -22%

What do the screens show for `Clc1ccc(Cn2ncc3c(N4CCN(c5ccccc5)CC4)ncnc32)cc1`?
PLK1 PBD block: -18%; DT40 TDP1 no CPT: 23µM*; TDP1 cell CPT: 23µM*

How did CCc1ccccc1OCC(=O)Nc1cc(S(=O)(=O)N2CCOCC2)ccc1N1CCCCC1 do in these assays?
TDP1 inh: 4%; PLK1 PBD block: 10%; VDR inhibitor: 12%; KAT2A inh: -23%; DT40 TDP1 no CPT: 7.3µM*; TDP1 cell CPT: 23µM*

What do the screens show for `Cn1c(CNC(=O)OC(C)(C)C)nnc1SCC(=O)N1CCOCC1`?
TDP1 inh: -1%; PLK1 PBD block: 5%; VDR inhibitor: -7%; KAT2A inh: -10%; DT40 TDP1 no CPT: 2%; TDP1 cell CPT: -7%

Results for C=CC1=C(C)C2=NC1=CC1=NC(=CC3=NC(=CC4=NC(=C2)C(C)=C4CCC(=O)O)C(CCC(=O)O)=C3C)C(C=C)=C1C.[Zn] ?
VDR inhibitor: inconclusive; KAT2A inh: -14%; DT40 TDP1 no CPT: inconclusive; TDP1 cell CPT: inconclusive

What do the screens show for `CN(C)N=Nc1ccc(-c2cn(Cc3ccccc3)cn2)cc1`?
PLK1 PBD block: -17%; VDR inhibitor: inconclusive; KAT2A inh: -13%; DT40 TDP1 no CPT: 26µM*; TDP1 cell CPT: 0%
